Many of the other results were omitted from the sample, so hits are more common in it than they were.
Shiga toxin inh: A qHTS for Small Molecule Inhibitors of Shiga Toxin. Vero cells, Shiga toxin protein synthesis inhibition reporter. inhibition, % at 38.7 µM. hit rate 9.2% among 290,000; in the data active = inhibition mostly above about 28%, no sharp cut-off; inactive = mostly below about 43%; note: 0% is about no effect
Giardia FBPA inh-1: qHTS Assay for Inhibitors of Fructose-1,6-bisphosphate Aldolase from Giardia Lamblia; Potency, µM (series often up to 59.6 µM), for inactives: at the top dose activity, negative = inhibition, usual class: inhibitors; A8B2U2; hit rate 0.71% among 290,000; purified Giardia FBPA; note: potency is the fitted concentration of half-maximal effect; % is set by controls: 0 for no effect and ±100 for the full control effect; nearly all actives have a fitted effect of over 55% in size
Target sequence (A8B2U2 whole entry, looked up): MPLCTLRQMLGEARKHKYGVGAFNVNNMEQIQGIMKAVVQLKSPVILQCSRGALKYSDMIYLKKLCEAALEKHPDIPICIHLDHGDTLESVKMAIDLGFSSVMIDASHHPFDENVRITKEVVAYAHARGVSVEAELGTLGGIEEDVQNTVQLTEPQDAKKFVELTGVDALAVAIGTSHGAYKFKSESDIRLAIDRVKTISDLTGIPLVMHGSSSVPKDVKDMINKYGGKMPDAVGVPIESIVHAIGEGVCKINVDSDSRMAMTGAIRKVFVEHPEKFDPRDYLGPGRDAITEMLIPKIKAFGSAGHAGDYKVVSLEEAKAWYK
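40 nM FBPA preincubated 10 min at RT with compound (up to 57.5 uM final), then substrate plus GAPDH/TPI/NAD/arsenate coupling and diaphorase/resazurin added. Fluorescence read after 20 min at RT, 525/598 nm.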
Sm TGR inh: qHTS Assay for the Inhibitors of Schistosoma Mansoni Peroxiredoxins; purified TGR, DTNB reduction, TNB absorbance 405 nm; Potency, µM (top dose mostly 114 µM), for inactives: at the top dose activity change, negative = inhibition, actives largely listed as inhibitors; Schistosoma mansoni thioredoxin glutathione reductase (TGR), Q962Y6; hit rate 3% among 360,000; note: potency is the fitted concentration of half-maximal effect; % is set by controls: 0 for no effect and ±100 for the full control effect; nearly all actives have a fitted effect of over 60% in size
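TGR 20 nM + NADPH 100 uM (dispensed conc.), cpd preinc 15 min RT; start with NADPH (500 uM addition) then DTNB (15 mM addition). Kinetic TNB absorbance, 405 nm filter. Four-parameter Hill fit across titration.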
LmPK inh: qHTS Assay for Inhibitors of Leishmania Mexicana Pyruvate Kinase (LmPK); Q27686; purified LmPK, Kinase-Glo ATP luminescence, 1 h; Potency, µM (titrated, usually from 57.5 µM), for the others: at the highest dose activity change, negative = inhibition, usual class: inhibitors; hit rate 0.37% among 290,000; AID 1721, 2009; note: potency is the fitted concentration of half-maximal effect; % is set by controls: 0 for no effect and ±100 for the full control effect
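0.1 nM LmPK, 0.5 mM PEP, 0.1 mM ADP; 50 mM imidazole pH 7.2, 7 mM MgCl2, 50 mM KCl; 1 h RT. Kinase-Glo luminescence readout, normalized to no-enzyme (full inhibition) and uninhibited wells.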
Tb PYK inh: qHTS of Trypanosoma Brucei Inhibitors | Potency, µM (top dose mostly 76.8 µM), for the others: at the top dose activity, negative = inhibition, actives largely listed as inhibitors | pyruvate kinase (Trypanosoma brucei), Q57TT1 | TbPYK enzyme, Kinase-Glo Plus ATP luminescence, 45 min | hit rate 0.12% among 410,000; note: potency is the fitted concentration of half-maximal effect; % is set by controls: 0 for no effect and ±100 for the full control effect; nearly all actives have a fitted effect of over 50% in size
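T. brucei PYK with substrate was exposed to pin-transferred compounds across a concentration series, then started with 130 uM ADP (final). After 45 min at room temperature, Kinase-Glo Plus luminescence was read, normalized and curve-fitted.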
Cycloheximide cs: Cycloheximide Counterscreen for Small Molecule Inhibitors of Shiga Toxin | cell reporter, cycloheximide protein synthesis inhibition counterscreen | max response, % | hit rate 12% among 300,000 | AID 2314, 2010; in the data active = max response mostly above about 13%, no sharp cut-off; inactive = mostly below about 14%; note: read at 38.3 µM for the half of the compounds with a filed dose; 0% is about no effect
Giardia growth: qHTS Assay for Inhibitors of Fructose-1,6-bisphosphate Aldolase from Giardia Lamblia: Giardia lamblia growth inhibition. shares compounds with Giardia FBPA inh-1. AID 2785, 2010. Giardia lamblia trophozoite growth inhibition. Potency, µM (titrated, usually from 57.5 µM), for the others: at the highest dose activity change, negative = inhibition, actives largely listed as inhibitors. hit rate 5% among 1,500;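 note: potency is the fitted concentration of half-maximal effect; trophozoites exposed to compound for 48 h at 37 °C; % is set by controls: 0 for no effect and ±100 for the full control effect; nearly all actives have a fitted effect of over 70% in size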
Mammal cell tox: qHTS Assay for Inhibitors of Fructose-1,6-bisphosphate Aldolase from Giardia Lamblia: Mammalian cellular toxicity. AID 2786, 2010. Potency, µM (series often up to 57.5 µM), without a hit: at the top dose viability change, negative = toxicity, hits mostly inhibitors. mammalian cell viability counter-screen, qHTS. shares compounds with Giardia FBPA inh-1. hit rate 4% among 1,500;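 note: Chinese hamster ovary cells used as mammalian cytotoxicity surrogate; viability measured as cellular ATP by luminescence; potency is the fitted concentration of half-maximal effect; compound exposure lasted 48 h before reading; % is set by controls: 0 for no effect and ±100 for the full control effect; nearly all actives have a fitted effect of over 60% in size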
Giardia FBPA inh-2: qHTS Assay for Inhibitors of Fructose-1,6-bisphosphate Aldolase from Giardia Lamblia: Primary screen confirmation; shares compounds with Giardia FBPA inh-1; purified Giardia aldolase enzyme activity, qHTS; Potency, µM (titrated, usually from 57.5 µM), for inactives: top-dose activity change, negative = inhibition, hits mostly inhibitors; hit rate 5% among 1,500; AID 2787, 2010; note: potency is the fitted concentration of half-maximal effect; % is set by controls: 0 for no effect and ±100 for the full control effect; nearly all actives have a fitted effect of over 45% in size
Rabbit FBPA inh: qHTS Assay for Inhibitors of Fructose-1,6-bisphosphate Aldolase from Giardia Lamblia: Rabbit FBPA Selectivity; Potency, µM (series often up to 57.5 µM), without a hit: at the highest dose activity, negative = inhibition, usual class: inhibitors; shares compounds with Giardia FBPA inh-1; hit rate 4% among 1,500; Rabbit muscle FBPA enzyme inhibition, selectivity counter-screen; note: potency is the fitted concentration of half-maximal effect; % is set by controls: 0 for no effect and ±100 for the full control effect; nearly all actives have a fitted effect of over 60% in size
Target sequence (P00883 whole entry, looked up): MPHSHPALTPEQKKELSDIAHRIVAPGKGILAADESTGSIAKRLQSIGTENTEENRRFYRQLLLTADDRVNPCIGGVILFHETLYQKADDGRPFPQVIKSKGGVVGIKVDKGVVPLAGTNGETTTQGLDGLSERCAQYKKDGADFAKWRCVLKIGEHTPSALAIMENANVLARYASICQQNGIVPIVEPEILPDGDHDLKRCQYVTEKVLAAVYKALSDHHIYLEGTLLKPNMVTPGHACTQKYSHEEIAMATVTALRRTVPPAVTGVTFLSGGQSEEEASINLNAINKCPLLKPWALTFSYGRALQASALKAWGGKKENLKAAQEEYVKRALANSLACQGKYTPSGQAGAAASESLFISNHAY
GAPDH counter: qHTS Assay for Inhibitors of Fructose-1,6-bisphosphate Aldolase from Giardia Lamblia: Coupling assay counterscreen confirmation | Potency, µM (highest dose often 57.5 µM), for the others: top-dose activity change, negative = inhibition, hits mostly inhibitors | hit rate 6% among 1,500 | shares compounds with Giardia FBPA inh-1 | GAPDH coupling enzyme counterscreen, biochemical, qHTS; note: potency is the fitted concentration of half-maximal effect; % is set by controls: 0 for no effect and ±100 for the full control effect; nearly all actives have a fitted effect of over 55% in size
Numbers without * were called inactive; ? = inconclusive; . = no result shown; + = active, no number; [ ] = another dose, or the depositor's remark. Unless noted, calls come from the whole dose curve; as a rule, active = well fitted curve in the direction sought with a large enough effect; inconclusive = small, poorly fitted or top-dose-only effect, or another doubt; inactive = no such curve, though single readings can be large; an effect the other way counts as inactive or inconclusive.

SMILES	Shiga toxin inh	Giardia FBPA inh-1	Sm TGR inh	LmPK inh	Tb PYK inh	Cycloheximide cs	Giardia growth	Mammal cell tox	Giardia FBPA inh-2	Rabbit FBPA inh	GAPDH counter
O=C(Oc1ccc[nH]c1=O)c1cccc(Cl)c1	-10	-18%	-5%	4%	2%	-1	15%[38.3 µM]	10%	0.52µM*	?	33µM*
CCN(Cc1ccccc1)C(=O)Cn1c(=O)cc(C)c2c(C)nn(-c3cccc(F)c3)c21	.	.	2%	.	2%	.	.	.	.	.	.
O=C(NN1C(=O)/C(=C/c2ccc(O)c(O)c2)SC1=S)c1ccccc1	-9	14µM*	6%	-17%	?	-3	-4%	-9%	-20%	-25%	0%
CCOC(=O)C1CCN(C(=O)Cn2ncc3c4ccccc4n(C)c3c2=O)CC1	.	.	-6%	.	-4%	.	.	.	.	.	.
O=c1[nH]c(CSc2cccc[n+]2[O-])nc2ccccc12	13	14µM*	-1%	0%	-25%	3	0%[10.4 µM]	-9%	-2%	-4%	1%
C=CCNC(=S)N1CCN(Cc2ccccc2)CC1	-9	18µM*	1%	-4%	40%	-1	-12%[10.4 µM]	11%	12%	13%	7%
COc1ccc(C2c3c(ncn(Cc4ccco4)c3=N)Oc3ccc4ccccc4c32)cc1 (stereo not drawn)	38	-1%	-2%	-3%	-2%	-1	.	.	.	.	.
CC(=O)O[C@](C)(CCC=C(C)C)C1CC=C(C)CC1 (stereo partly drawn)	.	-4%	.	.	.	.	.	.	.	.	.
Cc1ccc(NC(=S)N(CCN(C)C)Cc2cccs2)c(C)c1	26	14µM*	0%	-8%	?	4	-5%[10.4 µM]	-3%	-6%	4%	4%
OCCCNc1ncnc2c1ncn2[C@H]1CN(C2CCCC2)C[C@@H](CO)O1	.	.	.	.	5%	.	.	.	.	.	.
Fc1ccccc1OCCCCCN1CCCC1	-9	1%	-2%	-8%	-5%	9	.	.	.	.	.
O=C(c1cccc(Cl)c1)N1CCN(CCCc2ccccc2)CC1	19	13µM*	5%	-3%	23%	8	-9%	5%	0%	-2%	-12%
CCc1ccc(NS(=O)(=O)c2ccc(C(=O)N(C)C)s2)cc1	.	.	-4%	.	-5%	.	.	.	.	.	.
CCCC1N=C2c3ccccc3N=C(SCC(=O)NCCc3ccc(Cl)cc3)N2C1=O (stereo not drawn)	.	.	0%	.	-11%	.	.	.	.	.	.
CCc1nnc(NC(=O)CSc2ccc(-c3ccc(-n4cccn4)cc3)nn2)s1	.	.	-2%	.	-2%	.	.	.	.	.	.
Cc1cc(NC(=O)CSc2nnc(C3COc4ccccc4O3)n2N)no1 (stereo not drawn)	9	20µM*	-22%	8%	-28%	0	-25%	17%	-6%	3%	-1%
Cc1cccc(N=Nc2ccc(O)c3ncccc23)c1	+	.	-11%	-11%	-19%	46*	.	.	-20%	-18%	-13%
CC1=CC(=O)c2ccccc2C1=O	17	?	28µM*	2%	1%	7	-8%[38.3 µM]	-14%	?	?	?
COc1ccccc1CN1CC[C@@]2(CCCN(C(=O)c3cnccn3)C2)C1	.	-6%	.	.	-10%	.	.	.	.	.	.
S=C(Nc1ccc2nsnc2c1)N1CCCC1	89*	6.3µM*	40µM*	?	-8%	46*	-8%	-6%	?	?	?
CCOc1cc(/C=C2\SC(N)=NC2=O)ccc1O	14	7.9µM*	-33%	-7%	-20%	4	-14%[10.4 µM]	-4%	-12%	-1%	1%
COC(=O)c1c(-c2ccc(Cl)cc2)noc1N1CCN(c2cc(C)ccc2C)CC1	.	.	-6%	.	-1%	.	.	.	.	.	.
C=CCN(CC=C)CCOc1ccc(C)cc1[N+](=O)[O-]	71*	20µM*	-16%	-5%	16%	26*	?	2%	-1%	1%	-4%
O=C(CCc1ccccc1)NNC(=O)c1ccccn1	32	18µM*	1%	1%	-7%	4	11µM*	?	3%	2%	-4%
O=C(Nc1nc(-c2cc(Cl)sc2Cl)cs1)c1ccc(Br)s1	-4	-2%	1%	1%	-3%	-5	.	.	.	.	.
SMILES	Shiga toxin inh	Giardia FBPA inh-1	Sm TGR inh	LmPK inh	Tb PYK inh	Cycloheximide cs	Giardia growth	Mammal cell tox	Giardia FBPA inh-2	Rabbit FBPA inh	GAPDH counter
CCOc1ccc(NC(=O)c2ccc3c(=O)n4c(nc3c2)CCCCC4)cc1	11	.	0%	0%	6%	-1	.	.	.	.	.
CCOc1ccccc1CNC(=O)CCC(=O)N1CCSc2ccccc21	.	.	-8%	.	2%	.	.	.	.	.	.
COc1ccc(CN2CCN(Cc3ccccc3C(F)(F)F)CC2)c(OC)c1	-7	13µM*	0%	-1%	-6%	-4	?	12%	-2%	8%	-4%
Oc1ccc(/C=N/Nc2ccnc3cc(Cl)ccc23)c(O)c1O	24	14µM*	-28%	-11%	?	-7	-19%	0%	?	?	?
COc1ccc(C(=O)C(CCCCC(CN(C)C)C(=O)c2ccc(OC)cc2)CN(C)C)cc1 (stereo not drawn)	8	0%	-38%	-4%	5%	7	.	.	.	.	.
COc1ccc(C(=O)Nc2ccc(-c3cc(C(F)(F)F)nn3-c3ccccc3)cc2)cc1OC	.	.	10%	.	-1%	.	.	.	.	.	.
